Measurements from PubChem BioAssay.
Calls of active or inactive are those of the source.

How the values were obtained:
Albumin (Bos taurus) = Albumin (Bos taurus) (UniProt P02769); assay: bovine serum albumin binders on microarray, profiling panel, artefact control for SMM control protein annotation, biochemical, small-molecule microarray, Alexa647 label, 635/667 nm fluorescence (AID 1118); conditions: BSA-A647 binding, fluorescence 635 nm, higher = more signal;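 note: score merges 667 nm emission intensity and signal-to-noise per printed compound spot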
[1] = small-molecule microarray binders of probe aXIP, primary screen, biochemical, NeuroSMM set, 635/667 nm fluorescence (AID 1119); conditions: higher = more signal, called active from +8 up or from −8 down;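 note: probe is the protein aXip251-270 applied at 1 µg/mL to compound-printed slides; binding of probe to printed compounds measured as 667 nm fluorescence plus signal to noise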
[2] = small-molecule binders of probe aNOTCH3, primary screen, biochemical, small-molecule microarray, 635/667 nm fluorescence (AID 1120); conditions: higher = more signal;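 note: probe is a biotin-tagged antibody raised against NOTCH3 rather than NOTCH3 protein; score merges spot fluorescence near 667 nm with spot signal to noise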
[3] = small-molecule binders of probe aNOTCH2, primary screen, biochemical, small-molecule microarray, 635/667 nm fluorescence (AID 1121); conditions: higher = more signal;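 note: score merges feature fluorescence read at 667 nm with its signal to noise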
[4] = target: Carbonic anhydrase 2 (Homo sapiens) (UniProt P00918); assay: CAII small-molecule binders, profiling panel, biochemical, small-molecule microarray, Alexa647-labelled CAII (AID 1122); conditions: CAII-A647 binding fluorescence, higher = more signal
[5] = COS7 lysate on small-molecule microarray, probe aHis, 635 nm (AID 1123); conditions: COS7 cell lysate, fluorescence, higher = more signal;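 note: z-score combines 667nm fluorescence intensity with signal-to-noise per printed compound spot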
[6] = compound binding in COS7 lysate, probe aLAP1, primary screen, cell lysate, small-molecule microarray (AID 1124); conditions: probe aLAP1, fluorescence, higher = more signal;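 note: lysate comes from COS7 cells expressing LAP1 and is applied at 0.3 µg/mL; score merges spot fluorescence near 667 nm with signal-to-noise over triplicate slides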
Sam68 (KHDRBS1) = assay: Sam68 small-molecule binders, primary screen, biochemical, small-molecule microarray, 635 nm fluorescence (AID 1125); conditions: small-molecule microarray binding, higher = more signal;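 note: score merges 667 nm channel intensity with signal to noise over triplicate slides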
[7] = test system: Chordin-like protein 2 (CHRDL2); assay: CHRDL2 small-molecule binders, primary screen, biochemical, small-molecule microarray, 635 nm fluorescence (AID 1126); conditions: small-molecule microarray binding, fluorescence 635 nm; higher = more signal;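 note: printed compound slides probed with Chrdl2 protein at 4 µg/mL for 1 h at 4 C; score merges 667 nm emission intensity with signal to noise over three replicate slides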
[8] = target: Concanavalin-A (Canavalia ensiformis) (UniProt P02866); assay: ConA small-molecule binders, primary screen, artefact control for SMM control protein annotation, biochemical, small-molecule microarray, Alexa647 label, 635 nm (AID 1127); conditions: ConA-A647 binding fluorescence, higher = more signal;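 note: z combines 667 nm emission intensity with signal-to-noise across three replicate slides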
Chain of Concanavalin-A (Canavalia ensiformis) (P02866 whole entry, looked up): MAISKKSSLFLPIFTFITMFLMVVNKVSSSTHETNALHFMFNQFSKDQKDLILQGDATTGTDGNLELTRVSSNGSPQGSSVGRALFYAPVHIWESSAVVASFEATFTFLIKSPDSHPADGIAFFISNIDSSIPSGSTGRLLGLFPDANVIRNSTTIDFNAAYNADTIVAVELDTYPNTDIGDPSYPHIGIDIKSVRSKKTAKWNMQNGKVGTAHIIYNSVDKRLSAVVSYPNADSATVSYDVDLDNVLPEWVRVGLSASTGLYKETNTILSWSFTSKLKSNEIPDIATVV

Chain of Albumin (Bos taurus) (P02769 whole entry, looked up): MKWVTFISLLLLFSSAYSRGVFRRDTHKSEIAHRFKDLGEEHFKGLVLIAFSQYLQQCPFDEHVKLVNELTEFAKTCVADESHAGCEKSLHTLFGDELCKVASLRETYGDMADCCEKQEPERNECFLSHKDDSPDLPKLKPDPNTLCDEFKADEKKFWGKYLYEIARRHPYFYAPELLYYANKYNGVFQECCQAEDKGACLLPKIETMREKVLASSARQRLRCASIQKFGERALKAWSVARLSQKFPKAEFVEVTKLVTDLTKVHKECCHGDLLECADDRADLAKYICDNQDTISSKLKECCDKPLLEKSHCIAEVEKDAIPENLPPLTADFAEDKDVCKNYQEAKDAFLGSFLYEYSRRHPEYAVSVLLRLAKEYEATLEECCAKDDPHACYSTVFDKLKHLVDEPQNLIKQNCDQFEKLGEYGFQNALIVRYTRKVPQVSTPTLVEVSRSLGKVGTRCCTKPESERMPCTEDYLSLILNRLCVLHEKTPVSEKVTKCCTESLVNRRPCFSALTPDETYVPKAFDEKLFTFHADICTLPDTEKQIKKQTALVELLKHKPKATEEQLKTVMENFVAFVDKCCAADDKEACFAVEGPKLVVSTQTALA

For `C#CCN(CC1=CCCCC1)[C@H](c1ccccc1Br)[C@@H](O)Cc1ccccc1`, the composite z-score (Albumin (Bos taurus)) was 0.306, the composite Z-score [1] was -0.356 (inactive) and the composite z-score [2] was -0.344. The composite z-score [3] was -0.177, the composite z-score [4] was 0.345 and the composite z-score [5] was 0.545. The composite z-score [6] was 0.0773, the composite z-score (Sam68 (KHDRBS1)) was 0.516 and the composite z-score [7] was -0.882. It also gave a composite z-score [8] of -0.679.

In the case of `COCCOC(=O)N1C(=O)[C@@]2(c3cc(C#CC4=CCCCC4)ccc31)[C@H](C(N)=O)[C@H]1C(=O)O[C@H](c3ccccc3)[C@H](c3ccccc3)N1[C@@H]2c1ccc(OCCO)cc1`, the composite z-score (Albumin (Bos taurus)) is reported as 0.588, the composite Z-score [1] is reported as 0.362 (inactive) and the composite z-score [2] is reported as -0.315. For the same compound, the composite z-score [3] was -0.259, the composite z-score [4] was 0.348 and the composite z-score [5] was 0.763. The composite z-score [6] was 0.481, the composite z-score (Sam68 (KHDRBS1)) was 1.3 and the composite z-score [7] was 0.0151. The composite z-score [8] was 0.459.

In the case of `O=C1c2ccccc2[C@](Cc2ccccc2I)(C(=O)NC2CC2)[C@H](c2ccc(CO)cc2)N1C1CCCCC1`, the composite z-score (Albumin (Bos taurus)) is reported as 0.767, the composite Z-score [1] is reported as 0.0542 (inactive) and the composite z-score [2] is reported as 0.174. It also gave a composite z-score [3] of -0.0551, a composite z-score [4] of 0.636 and a composite z-score [5] of 2.12. The composite z-score [6] was 1.49, the composite z-score (Sam68 (KHDRBS1)) was 1.22 and the composite z-score [7] was 0.273. For the same compound, the composite z-score [8] was 1.2.

With `CCCC[C@@H]1C[C@H]1[C@@H](NC(=O)c1ccco1)c1ccc(Cl)cc1` the composite z-score (Albumin (Bos taurus)) was 0.796, the composite Z-score [1] was -0.0717 (inactive) and the composite z-score [2] was 0.193. The composite z-score [3] was -0.0164, the composite z-score [4] was 0.637 and the composite z-score [5] was 1.99. The composite z-score [6] was 0.65, the composite z-score (Sam68 (KHDRBS1)) was 1.33 and the composite z-score [7] was -0.414. It also gave a composite z-score [8] of 1.07.

With `COc1cc(CO)cc(I)c1O[C@H]1C=C(C(=O)NCCO)C[C@@H](N(CCN2CCOCC2)C(=O)C2CCOC2)[C@@H]1O` (stereo not given in full) the composite z-score (Albumin (Bos taurus)) was -1.02, the composite Z-score [1] was 0.0953 (inactive) and the composite z-score [2] was 0.189. It also gave a composite z-score [3] of -0.0729, a composite z-score [4] of 0.0321 and a composite z-score [5] of -0.204. The composite z-score [6] was 0.459, the composite z-score (Sam68 (KHDRBS1)) was 0.322 and the composite z-score [7] was 0.486. For the same compound, the composite z-score [8] was -0.169.

With `C=CCOC(=O)[C@H]1[C@@H]2C(=O)O[C@@H](c3ccccc3)[C@@H](c3ccccc3)N2[C@@H](c2ccc(OCCOC(=O)[C@H]3C[C@H]4C(=O)N5CCC[C@H]5C(=O)N4[C@H]3c3ccc(O)cc3)cc2)[C@]12C(=O)Nc1ccccc12` the composite z-score (Albumin (Bos taurus)) was -1.36, the composite Z-score [1] was 0.171 (inactive) and the composite z-score [2] was 0.141. It also gave a composite z-score [3] of -0.0928, a composite z-score [4] of 0.576 and a composite z-score [5] of 2.25. It also gave a composite z-score [6] of 0.793, a composite z-score (Sam68 (KHDRBS1)) of 1.32 and a composite z-score [7] of 1.25. The composite z-score [8] was 1.11.

For `CC(C)(C)OC(=O)CC[C@]1(C(=O)O)N=C(c2ccc(OCCCO)cc2)O[C@H]1c1ccccc1N=[N+]=[N-]`, the composite z-score (Albumin (Bos taurus)) was 0.82, the composite Z-score [1] was 0.653 (inactive) and the composite z-score [2] was 0.786. The composite z-score [3] was 0.473, the composite z-score [4] was 0.838 and the composite z-score [5] was 2.95. For the same compound, the composite z-score [6] was 0.781, the composite z-score (Sam68 (KHDRBS1)) was 0.889 and the composite z-score [7] was 0.0588. It also gave a composite z-score [8] of 0.663.

With `COCCOC(=O)N1C(=O)[C@@]2(c3ccccc31)[C@H](c1ccccc1OCCO)N1[C@H](c3ccccc3)[C@H](c3ccccc3)OC(=O)[C@H]1[C@@H]2C(=O)Nc1nc2ccccc2s1` the composite z-score (Albumin (Bos taurus)) was 0.665, the composite Z-score [1] was 0.746 (inactive) and the composite z-score [2] was 0.133. For the same compound, the composite z-score [3] was -0.089, the composite z-score [4] was 0.481 and the composite z-score [5] was 1.52. For the same compound, the composite z-score [6] was 1.69, the composite z-score (Sam68 (KHDRBS1)) was 1.31 and the composite z-score [7] was 0.651. It also gave a composite z-score [8] of 1.18.

For `[N-]=[N+]=NCc1ccccc1C[C@]1(C(=O)O)N=C(c2ccc(OCCCO)cc2)O[C@H]1c1ccccc1N=[N+]=[N-]`, the composite z-score (Albumin (Bos taurus)) was 0.82, the composite Z-score [1] was -0.17 (inactive) and the composite z-score [2] was 0.238. The composite z-score [3] was 0.0755, the composite z-score [4] was 0.55 and the composite z-score [5] was 2.64. The composite z-score [6] was 0.571, the composite z-score (Sam68 (KHDRBS1)) was 1.32 and the composite z-score [7] was -0.958. For the same compound, the composite z-score [8] was 1.05.

For `CC(=O)NCCCC[C@@H]1NC(=O)[C@@H]2C[C@H](C(=O)NCCCCN(C)C)[C@H](c3cccc(OCCO)c3)N2C1=O`, the composite z-score (Albumin (Bos taurus)) was -0.374, the composite Z-score [1] was 0.714 (inactive) and the composite z-score [2] was -0.186. The composite z-score [3] was -0.112, the composite z-score [4] was 0.57 and the composite z-score [5] was 0.944. It also gave a composite z-score [6] of 0.511, a composite z-score (Sam68 (KHDRBS1)) of 0.259 and a composite z-score [7] of 0.462. It also gave a composite z-score [8] of 0.664.

For `C=CCN1C(=O)[C@]2(O[C@H](CCO)[C@@H]([Si](C)(C)c3ccc(OC)cc3)[C@@H]2C)c2cc(N3C(=O)c4cccc5cccc3c45)ccc21`, the composite z-score (Albumin (Bos taurus)) was 0.634, the composite Z-score [1] was -0.106 (inactive) and the composite z-score [2] was -0.0377. It also gave a composite z-score [3] of -0.0956, a composite z-score [4] of 0.542 and a composite z-score [5] of 0.808. It also gave a composite z-score [6] of 0.0553, a composite z-score (Sam68 (KHDRBS1)) of 0.838 and a composite z-score [7] of 0.0493. For the same compound, the composite z-score [8] was 0.795.

In the case of `COc1ccc(C(O)C2C=CC3C(=O)N(c4ccccc4)C(=O)C3N2Nc2ccc(C(C)C)cc2)cc1OCc1ccccc1` (stereo not given), the composite z-score (Albumin (Bos taurus)) is reported as 0.895, the composite Z-score [1] is reported as 0.868 (inactive) and the composite z-score [2] is reported as 0.307. It also gave a composite z-score [3] of 0.194, a composite z-score [4] of 0.576 and a composite z-score [5] of 1.78. It also gave a composite z-score [6] of 0.902, a composite z-score (Sam68 (KHDRBS1)) of 1.33 and a composite z-score [7] of -0.443. For the same compound, the composite z-score [8] was 1.12.

With `CC(C)(C)OC(=O)CC[C@]1(C(=O)NCC(O)CO)COC(c2ccc(OCCCO)cc2)=N1` (stereo not given in full) the composite z-score (Albumin (Bos taurus)) was 0.693, the composite Z-score [1] was 0.0333 (inactive) and the composite z-score [2] was 0.0425. For the same compound, the composite z-score [3] was -0.106, the composite z-score [4] was 0.828 and the composite z-score [5] was 2.68. The composite z-score [6] was -0.45, the composite z-score (Sam68 (KHDRBS1)) was 0.949 and the composite z-score [7] was -1.53. For the same compound, the composite z-score [8] was 0.504.

For `CC(C)N1C(=O)c2ccccc2[C@](C)(C(=O)NCc2ccccc2)[C@@H]1c1ccc(CO)cc1`, the composite z-score (Albumin (Bos taurus)) was 0.182, the composite Z-score [1] was 1.32 (inactive) and the composite z-score [2] was -0.245. The composite z-score [3] was -0.0323, the composite z-score [4] was 0.703 and the composite z-score [5] was -0.129. For the same compound, the composite z-score [6] was 0.967, the composite z-score (Sam68 (KHDRBS1)) was -0.484 and the composite z-score [7] was -0.798. For the same compound, the composite z-score [8] was -0.866.

In the case of `COc1cc2c(cc1OC)CN(C(=O)[C@H]1[C@@H]3C(=O)O[C@@H](c4ccccc4)[C@@H](c4ccccc4)N3[C@@H](c3ccc(O)cc3)[C@]13C(=O)Nc1ccc(C#CC4=CCCCC4)cc13)CC2`, the composite z-score (Albumin (Bos taurus)) is reported as 0.672, the composite Z-score [1] is reported as 0.721 (inactive) and the composite z-score [2] is reported as 0.533. The composite z-score [3] was -0.0411, the composite z-score [4] was 0.561 and the composite z-score [5] was 1.74. For the same compound, the composite z-score [6] was 0.969, the composite z-score (Sam68 (KHDRBS1)) was 1.31 and the composite z-score [7] was 0.575. It also gave a composite z-score [8] of 1.14.

In the case of `CCCCC(O)C1C=CC2C(=O)N(c3ccccc3)C(=O)C2N1Nc1ccccc1F` (stereo not given), the composite z-score (Albumin (Bos taurus)) is reported as 0.8, the composite Z-score [1] is reported as 1.54 (inactive) and the composite z-score [2] is reported as 0.378. For the same compound, the composite z-score [3] was 0.387, the composite z-score [4] was 0.747 and the composite z-score [5] was 2.54. It also gave a composite z-score [6] of 0.439, a composite z-score (Sam68 (KHDRBS1)) of 1.12 and a composite z-score [7] of 0.0354. It also gave a composite z-score [8] of 1.13.
